Where “and” joins values, the source holds several entries; their conditions need not be identical. Identical values can stand only once. Hit rate of the full screen: of about 5,500 compounds, about 2,000 (36%) were called active. Roughly 18% stayed inconclusive and do not appear here. Rule as the data show it: active = normalized growth mostly below about 0.91 (no sharp cut-off); inconclusive = no clear call, values can overlap the other calls; inactive = mostly above about 0.92. The list shows a part of the results.
Experiment: chemical genetic growth profiling, strain panel (AID 1159580);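 also: tested at 20 µM; growth read once vehicle control cultures reached saturation at 30 °C; 1 = growth at the plate median or of vehicle wells; lower values mean less growth of the strain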
Details: S. cerevisiae deletion strains, growth OD

Measured: normalized growth

CC1=C(O)C(=O)C=C2C1=CC=C1[C@@]2(C)CC[C@@]2(C)[C@@H]3C[C@](C)(C(=O)O)CC[C@]3(C)CC[C@]12C
inactive: locus YBR021W, strain FUR4, hits give low values 0.859 | locus YDL185W, strain tfp1, hits give low values 0.943
active: locus YAL021C, strain ccr4, hits give low values 0.56 | locus YAL026C, strain drs2, hits give low values 0.51 | locus YAL030W, strain snc1, hits give low values 0.573 | locus YBL061C, strain skt5, hits give low values 0.479 | locus YBR009C, strain hhf1, hits give low values 0.375 | locus YBR023C, strain chs3, hits give low values 0.42 | locus YBR171W, strain sec66, hits give low values 0.812 | locus YBR229C, strain ROT2, hits give low values 0.623 | locus YBR231C, strain swc5, hits give low values 0.307 | locus YBR279W, strain paf1, hits give low values 0.527 | locus YCL011C, strain gbp2, hits give low values 0.433 | locus YCL016C, strain dcc1, hits give low values 0.592 | locus YCL029C, strain bik1, hits give low values 0.493 | locus YCL061C, strain MRC1, hits give low values 0.611 | locus YCL069W, strain vba3, hits give low values 0.611 | locus YCR088W, strain abp1, hits give low values 0.64 | locus YDL005C, strain med2, hits give low values 0.509 | locus YDL035C, strain GPR1, hits give low values 0.391 | locus YDL040C, strain nat1, hits give low values 0.848 | locus YDL074C, strain BRE1, hits give low values 0.195 | locus YDL101C, strain DUN1, hits give low values 0.264 | locus YDL134C, strain PPH21, hits give low values 0.44 | locus YDL192W, strain arf1, hits give low values 0.568 | locus YDR001C, strain nth1, hits give low values 0.806 | locus YDR069C, strain doa4, hits give low values 0.327 | locus YDR101C, strain arx1, hits give low values 0.665 | locus YDR137W, strain rgp1, hits give low values 0.238 | locus YDR159W, strain sac3, hits give low values 0.403 | locus YDR162C, strain NBP2, hits give low values 0.098 | locus YDR195W, strain ref2 0.348 | locus YDR297W, strain sur2, hits give low values 0.429 | locus YDR318W, strain mcm21, hits give low values 0.523 | locus YDR334W, strain swr1, hits give low values 0.353 | locus YDR335W, strain msn5, hits give low values 0.522 | locus YDR388W, hits give low values 0.683 | locus YDR392W, strain spt3, hits give low values 0.101 | locus YDR502C, strain sam2, hits give low values 0.521 | locus YEL003W, strain gim4, hits give low values 0.489 | locus YEL037C, strain rad23, hits give low values 0.769 | locus YEL061C, strain CIN8 (second series), hits give low values 0.403 | locus YEL061C, strain CIN8, hits give low values 0.391 | locus YER015W, strain faa2, hits give low values 0.429 | locus YER016W, strain bim1, hits give low values 0.565 | locus YER110C, hits give low values 0.766 | locus YER111C, strain swi4, hits give low values 0.329 | locus YER155C, strain BEM2 (second series), hits give low values 0.342 | locus YER155C, strain BEM2, hits give low values 0.254 | locus YER167W, strain BCK2, hits give low values 0.334 | locus YFR010W, strain ubp6, hits give low values 0.657 | locus YGL078C, strain dbp3, hits give low values 0.905 | locus YGL086W, strain mad1, hits give low values 0.619 | locus YGL167C, strain pmr1, hits give low values 0.706 | locus YGL173C, strain kem1, hits give low values 0.27 | locus YGL227W, strain vid30, hits give low values 0.571 | locus YGL240W, strain doc1, hits give low values 0.646 | locus YGL248W, strain PDE1, hits give low values 0.369 | locus YGL253W, strain hxk2, hits give low values 0.485 | locus YGR135W, strain pre9, hits give low values 0.557 | locus YGR252W, strain gcn5, hits give low values 0.5 | locus YHR013C, strain ard1, hits give low values 0.273 | locus YHR027C, strain rpn1, hits give low values 0.423 | locus YHR030C, strain SLT2, hits give low values 0.248 and 0.76 | locus YHR079C, strain IRE1 (second series), hits give low values 0.659 | locus YHR079C, strain IRE1, hits give low values 0.732 | locus YHR094C, strain hxt1, hits give low values 0.721 | locus YHR129C, strain ARP1, hits give low values 0.349 | locus YHR142W, strain chs7, hits give low values 0.309 | locus YHR200W, strain rpn10, hits give low values 0.749 | locus YIL066C, strain RNR3, hits give low values 0.308 | locus YIL073C, strain SPO22, hits give low values 0.623 | locus YIL125W, strain kgd1, hits give low values 0.812 | locus YIR030C, strain dcg1, hits give low values 0.552 | locus YJL092W, strain hpr5, hits give low values 0.7 | locus YJL095W, strain BCK1 (second series), hits give low values 0.372 | locus YJL095W, strain BCK1, hits give low values 0.211 and 0.783 | locus YJL115W, strain asf1, hits give low values 0.856 | locus YJL129C, strain trk1, hits give low values 0.35 | locus YJL134W, strain LCB3, hits give low values 0.692 | locus YJL154C, strain vps35, hits give low values 0.776 | locus YJL164C, strain tpk1, hits give low values 0.316 | locus YJL166W, strain qcr8, hits give low values 0.312 | locus YJL168C, strain set2, hits give low values 0.866 | locus YJL187C, strain SWE1 (second series), hits give low values 0.142 | locus YJR043C, strain POL32, hits give low values 0.385

Source: PubChem BioAssay AID1159580 (chemical genetic matrix, 2015)
